Data as given in the supplement of paper PMC11732987, “Enantioselective OTUD7B fragment discovery through chemoproteomics screening and high-throughput optimisation” (Communications Chemistry, 2025).

How the values were obtained:
Test in all cases: log2 ratio of Biotin-Ahx-Ub-VS probe labelling (fragment/DMSO); higher = less target engagement (more negative = stronger competition), active = hit call of the paper (q ≤ 0.05, log2 ratio ≤ -1)
Settings in all cases: compound concentration: 200 uM; treatment time: 3 h
USP34 = USP34 (UniProt Q70CQ2)
Outline: (§1)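 HEK293T lysate, 495 µg per sample in Tris/CHAPS/IGEPAL buffer with protease inhibitors, was treated in triplicate with fragment at 200 µM or vehicle for 3 h and then with Biotin-Ahx-Ub-VS at 0.5 µM final for 1 h. Labelled DUBs were NeutrAvidin-enriched, digested with LysC and trypsin, and run by diaPASEF LC-MS/MS. Spectronaut label-free quantities were global-median-normalised, and values are average log2 fragment/vehicle ratios by unpaired t-test on proteins with ≥2 unique peptides.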

USP36 = biological target: T1, USP36 (UniProt Q9P275)
T1 sequence (whole entry): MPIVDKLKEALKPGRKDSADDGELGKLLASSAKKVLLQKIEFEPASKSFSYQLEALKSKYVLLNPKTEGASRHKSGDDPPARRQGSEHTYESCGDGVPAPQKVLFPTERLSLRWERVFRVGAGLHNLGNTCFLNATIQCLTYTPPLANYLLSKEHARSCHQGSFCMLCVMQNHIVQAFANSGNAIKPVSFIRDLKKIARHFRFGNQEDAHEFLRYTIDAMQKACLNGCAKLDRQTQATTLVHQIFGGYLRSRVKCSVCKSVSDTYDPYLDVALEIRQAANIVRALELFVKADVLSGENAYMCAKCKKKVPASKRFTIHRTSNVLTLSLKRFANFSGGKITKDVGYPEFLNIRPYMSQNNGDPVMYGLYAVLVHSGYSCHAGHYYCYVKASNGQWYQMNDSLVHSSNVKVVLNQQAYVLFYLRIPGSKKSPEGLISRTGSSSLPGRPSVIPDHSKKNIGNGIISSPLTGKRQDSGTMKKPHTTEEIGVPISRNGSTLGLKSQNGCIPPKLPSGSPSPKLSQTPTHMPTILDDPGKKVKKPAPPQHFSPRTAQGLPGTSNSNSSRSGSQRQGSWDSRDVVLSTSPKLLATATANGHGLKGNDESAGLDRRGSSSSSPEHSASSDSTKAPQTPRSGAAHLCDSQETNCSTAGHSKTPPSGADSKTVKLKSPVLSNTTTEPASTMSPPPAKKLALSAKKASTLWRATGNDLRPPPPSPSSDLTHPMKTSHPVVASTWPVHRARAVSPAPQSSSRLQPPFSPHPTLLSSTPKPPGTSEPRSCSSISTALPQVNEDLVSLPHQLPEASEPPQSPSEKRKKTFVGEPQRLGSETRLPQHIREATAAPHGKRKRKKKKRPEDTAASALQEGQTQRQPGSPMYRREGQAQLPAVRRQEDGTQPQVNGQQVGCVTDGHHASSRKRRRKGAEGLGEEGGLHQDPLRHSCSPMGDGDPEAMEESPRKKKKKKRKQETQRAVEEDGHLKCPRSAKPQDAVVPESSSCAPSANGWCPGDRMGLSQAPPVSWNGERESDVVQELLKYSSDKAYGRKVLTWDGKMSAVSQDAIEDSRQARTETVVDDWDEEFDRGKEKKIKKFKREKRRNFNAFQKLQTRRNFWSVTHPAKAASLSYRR
Outline: as §1

USP38 = biological target: T2, USP38 (UniProt Q8NB14)
T2 sequence (whole entry): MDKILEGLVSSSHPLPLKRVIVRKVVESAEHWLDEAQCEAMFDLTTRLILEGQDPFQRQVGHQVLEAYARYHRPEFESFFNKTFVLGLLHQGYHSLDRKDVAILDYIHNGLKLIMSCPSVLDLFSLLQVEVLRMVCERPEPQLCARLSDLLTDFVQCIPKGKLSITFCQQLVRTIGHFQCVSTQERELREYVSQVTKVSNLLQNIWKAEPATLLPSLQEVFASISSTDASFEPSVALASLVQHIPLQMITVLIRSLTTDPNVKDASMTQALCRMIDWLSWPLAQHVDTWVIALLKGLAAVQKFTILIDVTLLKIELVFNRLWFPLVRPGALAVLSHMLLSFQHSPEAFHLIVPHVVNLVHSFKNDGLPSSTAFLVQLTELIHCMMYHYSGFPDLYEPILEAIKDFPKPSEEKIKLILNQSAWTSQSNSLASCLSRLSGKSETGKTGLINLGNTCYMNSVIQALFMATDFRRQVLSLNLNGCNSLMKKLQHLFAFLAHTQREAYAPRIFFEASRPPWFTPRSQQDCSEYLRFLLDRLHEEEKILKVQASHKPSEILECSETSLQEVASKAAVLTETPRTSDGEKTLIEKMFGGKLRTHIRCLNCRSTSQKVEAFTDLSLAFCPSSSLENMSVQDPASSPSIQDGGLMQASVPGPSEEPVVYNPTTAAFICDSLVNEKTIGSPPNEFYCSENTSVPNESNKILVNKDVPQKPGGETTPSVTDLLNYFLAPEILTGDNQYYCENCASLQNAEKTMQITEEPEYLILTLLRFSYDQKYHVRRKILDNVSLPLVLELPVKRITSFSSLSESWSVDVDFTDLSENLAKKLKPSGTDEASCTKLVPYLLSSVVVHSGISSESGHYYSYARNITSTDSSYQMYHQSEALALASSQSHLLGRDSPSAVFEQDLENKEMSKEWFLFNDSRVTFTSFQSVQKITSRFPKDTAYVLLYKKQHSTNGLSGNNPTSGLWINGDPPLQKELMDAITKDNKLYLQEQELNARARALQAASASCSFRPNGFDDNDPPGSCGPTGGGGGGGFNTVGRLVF
Outline: as §1

USP39 = biological target: T3, USP39 (UniProt Q53GS9)
T3 sequence (whole entry): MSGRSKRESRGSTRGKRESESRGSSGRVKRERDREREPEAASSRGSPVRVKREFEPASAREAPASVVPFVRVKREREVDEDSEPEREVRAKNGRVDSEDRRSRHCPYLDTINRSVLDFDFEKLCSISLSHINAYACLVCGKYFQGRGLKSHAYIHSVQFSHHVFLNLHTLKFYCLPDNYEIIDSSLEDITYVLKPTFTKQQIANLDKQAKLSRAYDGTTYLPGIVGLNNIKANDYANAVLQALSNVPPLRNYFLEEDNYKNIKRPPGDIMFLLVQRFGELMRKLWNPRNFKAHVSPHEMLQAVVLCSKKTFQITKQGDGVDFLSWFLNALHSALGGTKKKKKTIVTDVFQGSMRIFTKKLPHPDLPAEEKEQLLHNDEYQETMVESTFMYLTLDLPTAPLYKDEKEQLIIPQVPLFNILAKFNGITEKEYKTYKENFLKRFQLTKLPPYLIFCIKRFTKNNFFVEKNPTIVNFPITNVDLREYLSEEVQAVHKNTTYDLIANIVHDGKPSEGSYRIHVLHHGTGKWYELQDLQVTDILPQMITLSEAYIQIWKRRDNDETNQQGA
Outline: as §1

USP4 = biological target: T4, USP4 (UniProt Q13107)
T4 sequence (whole entry): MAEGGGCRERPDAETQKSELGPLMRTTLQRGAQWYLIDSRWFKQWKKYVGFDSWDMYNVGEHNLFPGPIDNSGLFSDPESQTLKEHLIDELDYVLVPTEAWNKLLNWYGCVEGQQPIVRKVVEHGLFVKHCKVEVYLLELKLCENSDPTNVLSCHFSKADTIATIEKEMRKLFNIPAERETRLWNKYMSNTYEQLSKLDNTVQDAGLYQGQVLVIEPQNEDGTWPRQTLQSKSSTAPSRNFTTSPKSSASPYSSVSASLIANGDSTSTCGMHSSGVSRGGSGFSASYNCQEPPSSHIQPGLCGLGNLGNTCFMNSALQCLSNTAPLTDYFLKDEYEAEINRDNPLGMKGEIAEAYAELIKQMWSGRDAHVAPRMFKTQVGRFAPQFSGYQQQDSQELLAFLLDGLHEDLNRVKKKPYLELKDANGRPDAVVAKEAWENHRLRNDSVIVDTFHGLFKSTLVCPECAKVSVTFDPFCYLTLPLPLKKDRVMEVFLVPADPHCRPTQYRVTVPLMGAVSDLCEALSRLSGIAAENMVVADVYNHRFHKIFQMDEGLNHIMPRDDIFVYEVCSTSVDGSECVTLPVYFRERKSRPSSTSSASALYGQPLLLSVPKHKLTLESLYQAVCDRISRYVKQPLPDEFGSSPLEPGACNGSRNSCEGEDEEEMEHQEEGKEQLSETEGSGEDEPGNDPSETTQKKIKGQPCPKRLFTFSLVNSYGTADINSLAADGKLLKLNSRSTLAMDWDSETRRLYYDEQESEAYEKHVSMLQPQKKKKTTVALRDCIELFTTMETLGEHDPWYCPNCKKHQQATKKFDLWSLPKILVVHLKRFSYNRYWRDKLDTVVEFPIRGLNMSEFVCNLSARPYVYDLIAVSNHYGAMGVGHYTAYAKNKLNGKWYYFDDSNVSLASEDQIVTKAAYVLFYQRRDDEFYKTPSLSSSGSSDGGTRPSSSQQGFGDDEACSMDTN
Outline: as §1

Measured: log2 ratio of Biotin-Ahx-Ub-VS probe labelling

Chain of USP34 (Q70CQ2 whole entry, the tested form may be a part): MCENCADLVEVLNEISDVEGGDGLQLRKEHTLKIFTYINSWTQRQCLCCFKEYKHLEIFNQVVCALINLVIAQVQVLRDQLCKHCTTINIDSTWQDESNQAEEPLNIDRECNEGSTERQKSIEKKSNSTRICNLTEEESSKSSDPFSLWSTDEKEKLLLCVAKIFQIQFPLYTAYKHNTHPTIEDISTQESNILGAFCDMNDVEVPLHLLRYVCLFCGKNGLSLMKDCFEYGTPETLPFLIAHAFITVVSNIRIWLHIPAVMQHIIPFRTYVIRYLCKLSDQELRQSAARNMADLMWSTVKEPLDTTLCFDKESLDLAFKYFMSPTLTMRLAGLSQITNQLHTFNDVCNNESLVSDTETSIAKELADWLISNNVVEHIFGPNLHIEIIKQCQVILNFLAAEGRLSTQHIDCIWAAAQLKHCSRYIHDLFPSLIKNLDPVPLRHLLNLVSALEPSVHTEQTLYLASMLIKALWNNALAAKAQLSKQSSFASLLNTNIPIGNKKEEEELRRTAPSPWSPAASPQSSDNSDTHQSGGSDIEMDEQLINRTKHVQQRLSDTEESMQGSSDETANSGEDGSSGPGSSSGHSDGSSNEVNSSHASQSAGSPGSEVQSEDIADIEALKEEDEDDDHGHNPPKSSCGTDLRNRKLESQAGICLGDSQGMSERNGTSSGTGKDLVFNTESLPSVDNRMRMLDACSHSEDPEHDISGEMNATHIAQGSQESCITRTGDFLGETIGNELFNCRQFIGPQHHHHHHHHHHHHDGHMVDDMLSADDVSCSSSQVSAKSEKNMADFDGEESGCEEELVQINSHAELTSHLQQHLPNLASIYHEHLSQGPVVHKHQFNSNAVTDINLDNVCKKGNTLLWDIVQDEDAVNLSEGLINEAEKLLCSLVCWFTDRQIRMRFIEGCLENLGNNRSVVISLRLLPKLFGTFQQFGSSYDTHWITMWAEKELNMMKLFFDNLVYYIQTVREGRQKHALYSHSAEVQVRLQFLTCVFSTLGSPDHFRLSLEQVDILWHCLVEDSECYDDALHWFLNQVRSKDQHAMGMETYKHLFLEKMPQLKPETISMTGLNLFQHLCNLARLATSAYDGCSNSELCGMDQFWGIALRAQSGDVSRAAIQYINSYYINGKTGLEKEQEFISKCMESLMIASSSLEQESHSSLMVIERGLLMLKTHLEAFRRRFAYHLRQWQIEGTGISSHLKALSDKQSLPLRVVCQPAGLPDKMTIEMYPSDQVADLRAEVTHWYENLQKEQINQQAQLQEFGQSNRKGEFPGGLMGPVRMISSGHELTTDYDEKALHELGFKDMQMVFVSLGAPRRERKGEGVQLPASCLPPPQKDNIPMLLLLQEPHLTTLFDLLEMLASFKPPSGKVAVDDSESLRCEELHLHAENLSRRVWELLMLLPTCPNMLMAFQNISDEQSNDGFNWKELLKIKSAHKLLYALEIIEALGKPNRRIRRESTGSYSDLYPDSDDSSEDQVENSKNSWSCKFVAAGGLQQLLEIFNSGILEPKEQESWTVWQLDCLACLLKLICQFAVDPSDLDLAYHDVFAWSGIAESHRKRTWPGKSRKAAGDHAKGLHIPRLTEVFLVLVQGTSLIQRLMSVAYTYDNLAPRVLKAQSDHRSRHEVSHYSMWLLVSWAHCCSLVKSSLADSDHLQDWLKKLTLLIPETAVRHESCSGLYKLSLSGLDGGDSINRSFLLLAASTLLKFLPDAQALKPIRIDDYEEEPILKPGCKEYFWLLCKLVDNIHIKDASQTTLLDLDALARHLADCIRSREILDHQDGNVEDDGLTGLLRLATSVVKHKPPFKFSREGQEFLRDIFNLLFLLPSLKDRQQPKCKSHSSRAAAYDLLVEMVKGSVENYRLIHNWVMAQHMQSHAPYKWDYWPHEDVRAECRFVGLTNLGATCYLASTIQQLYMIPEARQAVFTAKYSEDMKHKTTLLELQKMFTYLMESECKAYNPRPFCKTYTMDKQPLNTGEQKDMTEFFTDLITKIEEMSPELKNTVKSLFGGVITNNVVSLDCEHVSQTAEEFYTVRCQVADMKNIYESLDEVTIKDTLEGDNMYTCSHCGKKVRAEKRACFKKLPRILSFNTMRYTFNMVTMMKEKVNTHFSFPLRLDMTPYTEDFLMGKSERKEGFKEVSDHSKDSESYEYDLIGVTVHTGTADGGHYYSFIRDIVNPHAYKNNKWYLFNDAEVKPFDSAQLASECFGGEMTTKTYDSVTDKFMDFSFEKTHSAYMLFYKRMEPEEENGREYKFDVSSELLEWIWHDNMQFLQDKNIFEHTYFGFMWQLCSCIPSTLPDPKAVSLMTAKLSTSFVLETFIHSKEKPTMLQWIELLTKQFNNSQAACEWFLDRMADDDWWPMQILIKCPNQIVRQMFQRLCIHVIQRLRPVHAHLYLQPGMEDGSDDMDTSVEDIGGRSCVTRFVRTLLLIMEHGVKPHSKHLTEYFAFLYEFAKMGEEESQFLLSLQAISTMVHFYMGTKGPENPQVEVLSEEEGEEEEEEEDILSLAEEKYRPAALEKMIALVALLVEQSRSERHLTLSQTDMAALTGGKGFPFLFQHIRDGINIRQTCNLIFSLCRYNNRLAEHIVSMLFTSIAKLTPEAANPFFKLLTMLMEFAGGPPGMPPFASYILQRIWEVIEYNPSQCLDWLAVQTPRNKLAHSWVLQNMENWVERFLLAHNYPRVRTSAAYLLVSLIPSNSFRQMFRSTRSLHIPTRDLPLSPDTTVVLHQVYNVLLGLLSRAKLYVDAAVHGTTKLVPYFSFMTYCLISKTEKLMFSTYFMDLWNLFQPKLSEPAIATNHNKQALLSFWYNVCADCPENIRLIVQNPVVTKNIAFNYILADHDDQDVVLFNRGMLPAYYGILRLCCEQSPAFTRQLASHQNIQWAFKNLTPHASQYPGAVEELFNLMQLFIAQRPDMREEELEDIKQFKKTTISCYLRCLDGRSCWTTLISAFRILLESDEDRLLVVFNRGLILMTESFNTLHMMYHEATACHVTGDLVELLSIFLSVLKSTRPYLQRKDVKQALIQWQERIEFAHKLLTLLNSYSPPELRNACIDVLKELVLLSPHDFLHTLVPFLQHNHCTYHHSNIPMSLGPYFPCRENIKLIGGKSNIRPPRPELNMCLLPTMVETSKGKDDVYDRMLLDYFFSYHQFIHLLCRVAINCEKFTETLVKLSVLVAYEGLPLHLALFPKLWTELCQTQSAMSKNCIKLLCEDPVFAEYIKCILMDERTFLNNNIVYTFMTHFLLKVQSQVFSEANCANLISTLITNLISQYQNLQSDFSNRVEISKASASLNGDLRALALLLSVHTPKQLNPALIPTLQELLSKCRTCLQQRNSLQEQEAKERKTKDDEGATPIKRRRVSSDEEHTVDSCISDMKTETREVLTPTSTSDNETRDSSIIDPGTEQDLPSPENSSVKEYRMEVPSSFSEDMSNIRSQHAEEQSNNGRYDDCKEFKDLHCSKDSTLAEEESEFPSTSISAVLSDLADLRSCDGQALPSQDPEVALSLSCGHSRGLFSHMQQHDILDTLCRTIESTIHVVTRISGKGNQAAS

COc1ccc(CN(C)C(=O)CCl)cc1
inactive: USP34 -0.0886 | USP36 0.0384 | USP38 0.0505 | USP39 0.298 | USP4 -0.016
